# According to PubChem BioAssay AID1259415 (National Center for Advancing Translational Sciences (NCATS), 2018):
# The whole screen tested about 410,000 compounds, of which about 18,000 (4.4%) were called active. Roughly 7% stayed inconclusive and do not appear here. Shown is part of a subset that was picked to be rich in actives. Unmarked numbers belong to inactive results. Cut-off read from the data, not from the text of the source: active = activity change below about -60%; inconclusive = no clear call, values can overlap the other calls; inactive = above about -39%.
# Assay: qHTS Assay for inhibitors of the human cytomegalovirus (HCMV)
# Conditions: HFF cells, HCMV-luciferase reporter, 72 h; at 57.5 µM; stronger effect = lower value
# Outline: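 Two-dose cell screen: HFF monolayers treated with compounds and infected with luciferase-expressing HCMV at 1 PFU/cell, 72 h at 37C, then lysed for luciferase measurement.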
# % is set by controls: 0 for no effect and ±100 for the full control effect.
row,SMILES,"activity change, negative = inhibition"
1,CC(=O)c1cccc(NC(=O)CSc2nc3c(c(=O)[nH]2)CCC3)c1,-2.89%
2,O=C(N/N=C/c1c(O)n(C2CC2)c(=S)[nH]c1=O)c1ccccc1Cl,-9.9%
3,Cc1c(Cl)c([N+](=O)[O-])nn1CCCC(=O)NC(C)c1ccccc1 (stereo not drawn),46.9%
4,Cc1ccccc1Cn1nc(C)c(NC(=O)C(F)(F)F)c1C,-69.7% (active)
5,COc1ccccc1CCNC(=O)c1cccn1-c1nnc(N2CCCCC2)s1,-14.3%
6,CCCC(O)(CCC)C(=O)NN(C(=O)CCl)c1cccc(C)c1,-101% (active)
7,Cc1ccc(CCNC(=O)c2ccc3c(c2)N(Cc2cc(C)ccc2C)C(=O)c2ccccc2S3=O)cc1 (stereo not drawn),-0.139%
8,COC(=O)c1cc(NC(=O)CCS(=O)(=O)c2cc(Br)cc3c2N(C(=O)C2CC2)CC3)cc(C(=O)OC)c1,3.41%
9,Cc1nc(=O)c(-c2ccccc2)c(C)n1-c1ccc(Br)cc1,-37%
10,Cc1cc(C)cc(NC(=O)CCS(=O)(=O)c2cc3c4c(c2)CCN4C(=O)CC3)c1,-0.0143%
11,Cc1ccc(C2NC(C(=O)O)CS2)cc1 (stereo not drawn),-64.5% (active)
12,COc1ccc(NS(=O)(=O)c2ccc(NC(=O)c3ccc(N(C)S(C)(=O)=O)cc3)cc2)cc1,-94.5% (active)
13,COc1cccc(-c2cc3nc(NCc4ccccc4OC)n(C)c(=O)c3s2)c1,-13.2%
14,Cc1ccccc1-c1nc(SCC(=O)N(C)c2ccccc2)c2c(=O)n(C)c(=O)n(C)c2n1,27.2%
15,CCOc1cc2[nH]c(=O)n(Cc3ccc(C(=O)NCCN(CC)CC)cc3)c(=O)c2cc1OCC,-5.64%
16,CC(C)(C)C(=O)c1c(N)[nH]c(C(=O)c2ccccc2)c1-c1ccc(F)cc1,-5.27%
17,CCc1ccc(NC(=O)CSc2nc3c([nH]c4ccccc43)c(=O)n2-c2cccc(OC)c2)cc1,20.7%
18,COc1ccccc1Cc1nc2ccccc2nc1SCC(=O)N1CCCc2ccccc21,8.07%
19,O=C(CCCN1C(=O)C(c2ccccc2)Oc2cccnc21)Nc1ccccc1Br (stereo not drawn),4.91%
20,CCCNC(=O)c1nnc2n1CCN(C(=O)c1ccccc1OC)C2,-9.02%

row,SMILES,"activity change, negative = inhibition"
1,Cc1cc(N2CCN(c3ccc(F)cc3)CC2)n2ncnc2n1,-22.6%
2,Cc1ccccc1NC(=O)Cn1c(=O)n(CCCCC(=O)NCc2ccccc2Cl)c(=O)c2ccccc21,0.203%
3,COc1ccc(NC(=O)C2(C)Cc3c(-c4ccc(C(N)=O)cc4)ccnc3O2)cc1 (stereo not drawn),32.9%
4,Cc1cccc(-n2c(C)cc(/C=N\NC(=O)c3cccs3)c2C)c1,-61.8% (active)
5,CSc1nsc(NC(=O)Nc2ccccc2)n1,-76.6% (active)
6,NS(=O)(=O)c1ccc(NC(=O)COc2ccc(S(=O)(=O)NC3CCCCC3)cc2)cc1,15.5%
7,COc1ccc(CNC(=O)COCc2cc(-c3cccs3)on2)cc1OC,-28.2%
8,O=C(NC(=S)NC1CCSC1=O)c1ccccc1F (stereo not drawn),-2.85%
9,CCCCC(=O)Nc1ccc(C(=O)Nc2cc(C(F)(F)F)ccc2Cl)cc1,-64% (active)
10,O=C1C=C(c2ccnc3cc(Cl)ccc23)C[C@@H](c2ccc3c(c2)OCO3)C1,-66.7% (active)
11,Cc1ccc(CCNC(=O)CN2C(=O)CSc3ccc(S(=O)(=O)N4CCOCC4)cc32)cc1,-26.9%
12,CCOC(=O)c1ccccc1NC(=O)c1sc2nc(-c3ccc(F)cc3)cn2c1C,-4.65%
13,N#Cc1ccccc1NC(=O)COc1c(Br)cc(Br)c2cccnc12,85.2%
14,NC(=O)CSc1nc2c(oc3ccccc32)c(=O)n1Cc1ccccc1,-22.4%
15,Clc1cccc(-n2ncc3c(NCCc4ccccc4)ncnc32)c1,41.5%
16,Oc1c(Cl)cc(Cl)c(Cl)c1Cc1c(O)c(Cl)cc(Cl)c1Cl,-95.4% (active)
17,Cc1ccc(S(=O)(=O)N(CC(=O)Nc2ccc(Cl)cc2Cl)c2ccccc2C)cc1,-21.6%
18,COc1ccc(S(=O)(=O)N(C)C[C@H]2Oc3ccc(NS(=O)(=O)c4cccs4)cc3CC(=O)N([C@H](C)CO)C[C@H]2C)cc1,8.23%
19,COc1ccccc1-c1n[nH]nc1C1=CC(=O)CC(C)(C)C1,-4.89%
20,OCC1(Cc2ccccc2C(F)(F)F)CCN(Cc2ccncc2)CC1,71%

row,SMILES,"activity change, negative = inhibition"
1,CC(=O)Nc1cccc(NC(=O)CSc2nccn2Cc2ccc3c(c2)OCO3)c1,-12.3%
2,COc1cc(C2c3cc4c(cc3C(O)C3COC(=O)C23)OCO4)cc(OC)c1OC (stereo not drawn),-89.9% (active)
3,CCc1ccc(Sc2cc(C(=O)NCCCOC(C)C)c3ccccc3n2)cc1,-34.7%
4,Cc1ccc(-n2c(SCC(=O)N3CCC(C(=O)O)CC3)nc3ccccc3c2=O)cc1C,6.85%
5,Cn1c(=O)n(Cc2c(F)cccc2Cl)c(=O)c2c1nc1n2CCN1c1ccc(F)cc1,17.8%
6,COc1ccc(-c2nc3sc(CCNS(=O)(=O)c4ccc(F)c(C)c4)c(C)n3n2)cc1,-32.9%
7,COc1ccc(N(CC(=O)N/N=C/c2cccs2)S(=O)(=O)c2ccc(OC)c(OC)c2)cc1,3.94%
8,CC(=O)NC(c1ccccc1)c1nc(-c2ccccc2C)cs1 (stereo not drawn),-25.4%
9,Cc1ccc(OCc2n[nH]c(=S)n2-c2ccccc2)cc1,-60.4% (active)
10,CC(C)N1C(=O)N(c2ccccc2)C(C)(O)CC1(C)C (stereo not drawn),-26.6%
11,CCOC(=O)N1CCN(C(=O)C2CCN(S(C)(=O)=O)CC2)CC1,-16.6%
12,CC(=O)Nc1ccc2nc(SCCOc3cc(C)cc(C)c3)sc2c1,-35%
13,O=C(OCCO)c1cc(Cl)c(C(=O)OCCO)cc1Cl,-29.4%
14,O=C1CCC([N+](=O)[O-])C(c2ccccc2Br)N1 (stereo not drawn),-6.17%
15,N#Cc1c(NC(=O)CCCN2C(=O)c3ccccc3C2=O)oc(-c2ccccc2)c1-c1ccccc1,-2.46%
16,CC(C)(C)C1CCC(C(=O)Nc2cccnc2)CC1 (stereo not drawn),-93.5% (active)
17,COC(=O)c1ccccc1NC(=O)c1cc(-c2ccccc2O)no1,-14.2%
18,Cc1ccc(C)c(N2CCN(C(=O)Cc3c(C(=O)O)c(C)cn3C)CC2)c1,7.89%
